Most compounds without a hit are left out; they make up all but 10% or so of the library.
hNpr1 antagonist = human Npr1 receptor antagonism; P16066; HEK293 hNpr1 GloSensor cGMP, ANP-stimulated luminescence; Potency, µM (doses to about 46.3 µM), actives largely listed as inhibitors; actives 1.6% (n = 76,000); AID 1347048; calls by dose curve; further: nearly all actives have a fitted effect of over 60% in size
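Compound pre-incubated 30 min at room temperature on GloSensor-loaded HEK293 cells stably carrying hNpr1 and the pGS-40F cGMP biosensor. Stimulation uses hNppA at 0.1 nM final; luminescence is taken at baseline and 20 min post-agonist.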
3T3 cytotox = cytotoxic compounds in NIH 3T3 cells; Potency, µM (doses to about 96.7 µM), hits mostly inhibitors; NIH 3T3 viability, CellTiter-Glo ATP luminescence, 48-72 h; actives 4.3% (n = 94,000); further: nearly all actives have a fitted effect of over 55% in size
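ATP-dependent luminescence (CellTiter-Glo) served as the viability signal for NIH 3T3 cells treated with compound for 48 or 72 hr at 37 °C.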
HEK293 tox = HEK 293 cell cytotoxicity. HEK 293 viability, ATP luminescence (CellTiter-Glo), 48-72 h. Potency, µM (top dose mostly 115 µM), most hits filed as inhibitors. actives 6.6% (n = 94,000). AID 1345083; further: nearly all actives have a fitted effect of over 60% in size
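CellTiter-Glo luminescence (cellular ATP) was read after 48 or 72 hr of compound exposure at 37 degree Celsius. Cells were HEK 293 plated at 250 cells/well.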
GPT2 inhibitor = inhibitors of human GPT2 alanine aminotransferase | Q8TD30 | Recombinant GPT2, coupled pyruvate oxidase/HRP Amplex Red fluorescence | Potency, µM (top dose mostly 57.7 µM), most hits filed as inhibitors | actives 0.25% (n = 100,000); further: nearly all actives have a fitted effect of over 60% in size
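Inhibition is scored from Amplex Red fluorescence generated when pyruvate oxidase and HRP act on pyruvate released by GPT2. Reactions contain 10ng/uL enzyme, 250uM a-KG and 2mM L-alanine and run 30 min at room temperature.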
FLuc inh-1 = blocks purified firefly luciferase enzyme activity. purified P. pyralis luciferase, luminescence, biochemical. AID 1347043. P08659. Potency, µM (series often up to 115 µM), actives largely listed as inhibitors. actives 2.5% (n = 76,000); further: nearly all actives have a fitted effect of over 65% in size
Target sequence (P08659 whole entry, looked up): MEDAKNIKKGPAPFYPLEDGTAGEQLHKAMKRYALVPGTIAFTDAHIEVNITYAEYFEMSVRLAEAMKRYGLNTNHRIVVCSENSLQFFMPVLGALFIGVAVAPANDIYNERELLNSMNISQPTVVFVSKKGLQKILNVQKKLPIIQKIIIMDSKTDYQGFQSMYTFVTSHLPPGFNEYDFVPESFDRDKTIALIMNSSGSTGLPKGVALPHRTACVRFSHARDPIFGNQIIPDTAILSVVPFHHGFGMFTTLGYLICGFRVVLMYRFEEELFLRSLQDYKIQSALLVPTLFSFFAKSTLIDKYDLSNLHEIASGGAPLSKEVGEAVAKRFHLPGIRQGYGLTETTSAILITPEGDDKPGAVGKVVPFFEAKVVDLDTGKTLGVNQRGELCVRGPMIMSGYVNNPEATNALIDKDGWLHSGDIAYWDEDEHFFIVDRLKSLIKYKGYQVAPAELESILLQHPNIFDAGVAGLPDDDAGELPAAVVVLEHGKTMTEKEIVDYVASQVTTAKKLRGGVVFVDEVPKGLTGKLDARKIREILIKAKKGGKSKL
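Purified P. pyralis luciferase (10nM final) in 50mM Tris acetate pH 7.5, 10mM Mg acetate, 0.01% Tween-20, 0.05% BSA with 10uM D-luciferin and 10uM ATP. Compounds titrated qHTS. Luminescence imaged on CCD.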
FLuc SDR no ATP = binders stabilizing firefly luciferase, without ATP; shares compounds with FLuc inh-1; Purified FLuc-C-HiBiT, Nano-Glo HiBiT luminescence, no ATP; Potency, µM (titrated, usually from 32.7 µM), actives largely listed as activators; actives 7.8% (n = 1,300); AID 1963318; further: nearly all actives have a fitted effect of over 55% in size
FLuc SDR ATP = firefly luciferase binding stabilization, ATP added | shares compounds with FLuc inh-1 | purified FLuc-C-HiBiT + ATP, HiBiT complementation luminescence | Potency, µM (titrated, usually from 32.7 µM), actives largely listed as activators | actives 8.7% (n = 1,300) | AID 1963319;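 further: signal reports ligand binding via conformational change of the enzyme rather than luciferase catalysis; nearly all actives have a fitted effect of over 55% in size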
FLuc inh-2 = firefly luciferase enzyme inhibition | purified FLuc-C-HiBiT enzyme, luciferin luminescence | Potency, µM (series often up to 32.7 µM), actives largely listed as inhibitors | actives 42% (n = 1,300) | shares compounds with FLuc inh-1; further: nearly all actives have a fitted effect of over 70% in size
Large screens that a line does not name were inactive (follow-up assays come after a bar, where shown). Unless noted, the call rests on the fitted dose curve; in most records, active means well fitted curve in the direction sought with a large enough effect; inconclusive means small, poorly fitted or top-dose-only effect, or another doubt; inactive means no such curve, though single readings can be large; an effect the other way counts as inactive or inconclusive.

COc1ccccc1NC(=O)c1cc(-c2ccc(C(F)(F)F)cc2)nc2c1cnn2C	none (no result: hNpr1 antagonist, GPT2 inhibitor, FLuc inh-1)
COc1cccc(Nc2ncc(-c3ccc(OC)nc3)c3c2OCC3)c1	3T3 cytotox inconclusive, HEK293 tox inconclusive, FLuc inh-1 5.6µM | FLuc SDR no ATP inactive | FLuc SDR ATP inactive | FLuc inh-2 inconclusive
COCCN1Cc2ccc(NCc3ccccc3)nc2C(C)(C(=O)Nc2ccc(F)cc2)C1 (centres undefined)	3T3 cytotox inconclusive, HEK293 tox inconclusive
O=C([C@@H]1C[C@H](Oc2cccnc2)CN1C(=O)CCc1ccccc1)N1CCCC1	none
CC(=O)Nc1ccc(NC(=O)c2cc(-c3ccc4c(c3)OCCO4)on2)cc1	none (no result: hNpr1 antagonist, 3T3 cytotox, HEK293 tox, GPT2 inhibitor, FLuc inh-1) | FLuc SDR no ATP inconclusive | FLuc SDR ATP inconclusive | FLuc inh-2 0.62µM
CCCNC(=O)CCC1CCN(S(=O)(=O)c2ccccc2)CC1	none
CCCNC(=O)c1cccc2c1CCN2C(=O)Nc1cccc(C)c1	HEK293 tox inconclusive, FLuc inh-1 5µM | FLuc SDR no ATP inconclusive | FLuc SDR ATP 3.5µM | FLuc inh-2 2.5µM
CC(C)N1C(=O)C2(CCCC2)C1C(=O)Nc1ccccc1 (centres undefined)	none
CNC(=O)c1cnn2c1CN([S+](=O)([O-])c1c(C)noc1C)CC2	none (no result: hNpr1 antagonist, FLuc inh-1)
COc1ccc(C(=O)Nc2ccc(-c3nc4ccccc4s3)cc2C)cc1Cl	none (no result: hNpr1 antagonist, 3T3 cytotox, HEK293 tox, GPT2 inhibitor, FLuc inh-1) | FLuc SDR no ATP inactive | FLuc SDR ATP inactive | FLuc inh-2 inactive
O=C(NCc1ccccc1F)C1CCCN(Cc2cccc(-c3ccc(F)cc3F)c2)C1 (centres undefined)	3T3 cytotox inconclusive, HEK293 tox inconclusive (no result: hNpr1 antagonist, FLuc inh-1)
CCn1ccnc1C1CCN(c2nc3ccccc3s2)CC1	hNpr1 antagonist inconclusive, HEK293 tox inconclusive, FLuc inh-1 3.2µM | FLuc SDR no ATP inactive | FLuc SDR ATP inactive | FLuc inh-2 inconclusive
COc1cccc(-c2noc(COC(=O)C3=CN(Cc4ccccc4)S(=O)(=O)N=C3C)n2)c1	HEK293 tox inconclusive, FLuc inh-1 inconclusive
Cc1cc(C(=O)N2CCC3(CC2)N=C(CC(C)C)NC3=O)n(C)n1	none
Cc1ccc(OCc2nc(C3CN(C(=O)Cc4ccccc4F)C3)no2)cc1	3T3 cytotox inconclusive, HEK293 tox inconclusive
Cc1nonc1COc1ccc(C(=O)Nc2cccc(-c3nc4ccccc4s3)c2)cc1	none (no result: hNpr1 antagonist, 3T3 cytotox, HEK293 tox, GPT2 inhibitor, FLuc inh-1) | FLuc SDR no ATP inactive | FLuc SDR ATP inactive | FLuc inh-2 inconclusive
COc1ccc(C(=O)Nc2cc(-c3nc4ccccc4s3)ccc2OC)cc1	none (no result: hNpr1 antagonist, 3T3 cytotox, HEK293 tox, GPT2 inhibitor, FLuc inh-1) | FLuc SDR no ATP inactive | FLuc SDR ATP inactive | FLuc inh-2 inconclusive
Cc1ccc(NC(=O)N2CCc3c(C(=O)NCCc4ccccn4)cccc32)cc1	3T3 cytotox inconclusive, HEK293 tox inconclusive, GPT2 inhibitor inconclusive, FLuc inh-1 5.6µM | FLuc SDR no ATP inconclusive | FLuc SDR ATP 11µM | FLuc inh-2 4.4µM
COc1ccc(-n2nc(C3CCN([S+](=O)([O-])c4c(C)noc4C)CC3)[nH]c2=O)cc1	none
COc1ccc(CNC(=O)Nc2cccc(-c3ccc(N4CCOCC4)nn3)c2)cc1	HEK293 tox inconclusive, FLuc inh-1 0.89µM | FLuc SDR no ATP inconclusive | FLuc SDR ATP inconclusive | FLuc inh-2 2µM
CNC(=O)c1cc(C)nc2onc(C3CCN(C(=O)c4ccc(Cl)cc4)C3)c12 (centres undefined)	HEK293 tox inconclusive (no result: hNpr1 antagonist, GPT2 inhibitor, FLuc inh-1)
Cc1ccc(NC(=O)c2ccc3c(c2)N(C)C2CCCN2C3=O)cc1C (centres undefined)	FLuc inh-1 13µM | FLuc SDR no ATP inactive | FLuc SDR ATP inconclusive | FLuc inh-2 inconclusive
CN1CCCCCCN(C(=O)CCC2CCCC2)[C@H]2CCC[C@H]2C1=O	3T3 cytotox inconclusive, HEK293 tox inconclusive
CN1c2cc(C(=O)Nc3cc(F)ccc3F)ccc2C(=O)N2CCCCCC21 (centres undefined)	3T3 cytotox inconclusive, HEK293 tox inconclusive, FLuc inh-1 11µM | FLuc SDR no ATP inactive | FLuc SDR ATP inconclusive | FLuc inh-2 inconclusive
Fc1ccc(-c2cc3c(cn2)CN(Cc2ccncc2)CCN3)cc1Cl	hNpr1 antagonist inconclusive, 3T3 cytotox inconclusive, HEK293 tox 56µM, FLuc inh-1 1.8µM | FLuc SDR no ATP inactive | FLuc SDR ATP inactive | FLuc inh-2 18µM
O=C(NCc1ccc(F)cc1)Nc1cccc(-c2ccc(N3CCOCC3)nn2)c1	hNpr1 antagonist inconclusive, HEK293 tox inconclusive, FLuc inh-1 1.3µM | FLuc SDR no ATP inconclusive | FLuc SDR ATP inconclusive | FLuc inh-2 1.8µM
CCCCNC(=O)c1cccc2c1CCN2C(=O)Nc1ccccc1	hNpr1 antagonist inconclusive, HEK293 tox inconclusive, FLuc inh-1 3.5µM | FLuc SDR no ATP inactive | FLuc SDR ATP 2µM | FLuc inh-2 1.6µM
CCOc1ccc(-n2nc(CO)c(C(=O)NCc3cccc(OC)c3)n2)cc1	none (no result: hNpr1 antagonist, 3T3 cytotox, HEK293 tox, GPT2 inhibitor, FLuc inh-1) | FLuc SDR no ATP inactive | FLuc SDR ATP inactive | FLuc inh-2 inconclusive
COc1ccccc1N1CCN(CC[C@H]2CN(C(=O)NC(C)C)CC[C@H]2CC(=O)O)CC1	none
CCN(CC)C(=O)C[C@@H]1CCNC[C@@H]1Cc1cc(-c2ccc(F)cc2)on1	3T3 cytotox inconclusive, HEK293 tox inconclusive
COc1cccc(CCC(=O)N2CCC(c3nc(C4CCOCC4)no3)C2)c1 (centres undefined)	HEK293 tox inconclusive
Cc1ncc(CC(=O)NCc2ccc3[nH]c(-c4ccccc4F)c(C)c3c2)c(=O)[nH]1	3T3 cytotox inconclusive, HEK293 tox inconclusive, FLuc inh-1 13µM | FLuc SDR no ATP inactive | FLuc SDR ATP inactive | FLuc inh-2 inconclusive
Cc1ccc(C(=O)O)cc1Nc1nc2ccccc2n2nnnc12	none (no result: hNpr1 antagonist, 3T3 cytotox, HEK293 tox, GPT2 inhibitor, FLuc inh-1) | FLuc SDR no ATP inactive | FLuc SDR ATP inactive | FLuc inh-2 inconclusive
COc1ccc(-c2ccc3nc(-c4ccccc4Cl)oc3c2)c(OC)c1OC	3T3 cytotox inconclusive, HEK293 tox inconclusive, FLuc inh-1 inconclusive
Cc1[nH]nc2c1C(c1ccc(Cl)cc1)C(C#N)=C(N)O2 (centres undefined)	HEK293 tox inconclusive, GPT2 inhibitor inconclusive | FLuc SDR no ATP inactive | FLuc SDR ATP inactive | FLuc inh-2 inactive
C=CCN1CC(C(=O)N2CCn3cncc3C2)CCC1=O (centres undefined)	none

From PubChem
